Test results published in ChEMBL document CHEMBL1157539, “Thousands of chemical starting points for antimalarial lead identification” (Nature, 2010).

system: HepG2; assay: GSK_TCMDC: Percent inhibition of human HepG2 cell line. Test compounds present at 10uM.; assay type: functional

Row | SMILES | Inhibition [%]
1 | CNC(=O)c1ccccc1Nc1nc(Nc2ccc(N3CCOCC3)cc2)ncc1Cl.Cl | 75
2 | CC(=O)Nc1ccc(CNC2Cc3ccc(-c4ccc(Cl)c(Cl)c4)cc3C2)cc1 (stereo unspecified) | 49
3 | O=C(/C=C/c1ccc(C(F)(F)F)cc1)NCCCCCN1CCCN(C(=O)Nc2ccc(Cl)c(C(F)(F)F)c2)CC1 | 64
4 | CC(=O)Nc1ccc(CN2Cc3ccc(NC(=O)Nc4ccc(Oc5ccccc5)cc4)cc3C2)s1 | 9
5 | COc1ccc(CC(=O)NC(CCN2CCC3(CCc4ccccc43)CC2)c2ccc(Cl)c(Cl)c2)cc1 (stereo unspecified) | 28
6 | NC(=O)c1ccccc1Nc1nc(Nc2ccc(N3CCOCC3)cc2)ncc1[N+](=O)[O-].O=C(O)C(F)(F)F | 53
7 | Cc1ccc(F)c(OCC2CCCN(c3ccc(C(=O)NC4CC4)cn3)C2)c1 (stereo unspecified) | 3
8 | O=C(O)C(F)(F)F.c1cc(CNCCc2ccncc2)cc(-c2ccc(-c3nc4ccccc4[nH]3)cc2)c1 | 28
9 | COc1ccc(CCN2CCC(CN(C)Cc3cnn(-c4ccccc4)c3)CC2)cc1 | 25
10 | Cc1ccccc1C1CCN(C2CCC(NC(=O)/C=C/c3cccc(Cl)c3Cl)CC2)CC1 (stereo unspecified) | 74
11 | COc1cc2ccccc2c(CON2C(=N)N=C(N)NC2(C)C)c1OC.Cl | 2
12 | c1ccc(Nc2nc(-c3ccccn3)cs2)nc1 | 45
13 | Cl.Cn1ncc2c3c(CCN4CCC(NCc5ccc6c(c5)NC(=O)CO6)CC4)c(Cl)cnc3ccc21 | 18
14 | COc1ccc(-c2cncc(-c3ccc(OC)c(OC)c3)n2)cc1OC.Cl | 6
15 | CN(C)c1ccc(-c2nnc(Sc3ccc(C#N)c([N+](=O)[O-])c3)n2Cc2ccco2)cc1 | 3
16 | COc1ccc(C2CCN(CCCCNC(=O)c3ccc(NC(=O)c4ccc(Cl)cc4)cc3)CC2)cc1Cl | 28
17 | CCCC1N=C(N)N=C(N)N1c1ccccc1.Cl (stereo unspecified) | 0
18 | O=C(Nc1ccc(OC2CCN(Cc3ccc(F)cc3)CC2)c(Cl)c1)c1ccoc1.O=C(O)C(F)(F)F | 0
19 | CC(C)(C)CC(=O)Nc1ccc(Nc2cc(-c3ccncc3)cc3ncc(C(N)=O)cc23)cc1 | 5
20 | Cc1cccc2nc(-c3cccc(-c4ccc(CN5CCCC5CN)cc4)c3)[nH]c12.O=C(O)C(F)(F)F (stereo unspecified) | 19
21 | c1ccc(Oc2ccc(Nc3ccnc4cc(-c5cccc(CN6CCOCC6)c5)ccc34)cc2)cc1 | 14
22 | Cc1cc(CN2CC[C@H](NC(=O)c3ccc(Cl)c(Cl)c3)C2)ccc1OC1CCN(Cc2ccccc2)CC1.O=C(O)C(F)(F)F | 59
23 | Nc1c2ccccc2nc2cc(Cl)ccc12 | 24
24 | O=C(Nc1ccc(-c2cccc(-c3nc4ccccc4[nH]3)c2)cc1)Nc1ccc(F)c(F)c1F | 74
25 | Cc1cccc2nc(-c3ccc(-c4cccc(CN5CCN(CCO)CC5)c4)cc3)[nH]c12.O=C(O)C(F)(F)F | 20
26 | CN(C)Cc1ccc(-c2cccc(Nc3nccc(NCC(O)c4ccccc4)n3)c2)cc1 (stereo unspecified) | 74
